Reference: PubChem BioAssay AID449728 (The Scripps Research Institute Molecular Screening Center, 2010)
Among all 330,000 compounds or so, about 900 (0.27%) were called active. The entries come from a sample that favours actives as a whole. Unmarked numbers belong to inactive results.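 How the source made its calls: active means inhibition above the campaign's mean inhibition across all tested compounds plus 3 SD (cut at about 9.9% in these data); inactive means the rest.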

test: bacterial viability reduction in E. coli – absorbance, OD600, counter-screen for AddAB inhibitor project, primary screen (AID 449728);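 further: uninfected addAB+ strain grown without phage in ampicillin broth; 0% = DMSO wells and 100% = ciprofloxacin 0.95 µg/ml wells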; settings: E. coli V3065 growth, 18 h, at 11.9 µM, hits give high values

Row | SMILES | inhibition
1 | CC1CC1C(=O)OCC(=O)c1c(N)n(C)c(=O)n(C)c1=O (centres undefined) | -1.26%
2 | O=C(CC(O)(C(F)(F)F)C(F)(F)F)Nc1ccc(Cl)c(Cl)c1 | 17.7% (active)
3 | CCn1cc(S(=O)(=O)c2cccc(C)c2)c(=O)c2cc(F)c(N3CCN(C)CC3)cc21 | -4.05%
4 | CC(=O)c1c(Nc2ccccc2)sc(C(=O)c2ccccc2)c1C | 1.73%
5 | Cc1cn(C2C=CC(CO)O2)c(=O)[nH]c1=O (centres undefined) | 8.77%
6 | CCOc1ccc(/C=C/C(=O)OCC(=O)c2ccccc2OC)cc1OC | 2.19%
7 | CN1CCN(C(c2cc3cc4c(cc3[nH]c2=O)OCCO4)c2nnnn2C2CCCC2)CC1 (centres undefined) | 0.75%
8 | O=C(OCC1O[C@@H](OC(=O)c2cc(O)c(O)c(O)c2)[C@@H](OC(=O)c2cc(O)c(O)c(O)c2)[C@@H](OC(=O)c2cc(O)c(O)c(O)c2)[C@@H]1OC(=O)c1cc(O)c(O)c(O)c1)c1cc(O)c(O)c(O)c1 (some centres undefined) | 23.6% (active)
9 | COC(=O)CSc1nc2c(c(C3CC=CCC3)c1C#N)CCC2 (centres undefined) | 0.17%
10 | O=C(CN1C(=O)COc2ccc(Cl)cc21)N1CCOCC1 | 1.26%
11 | CCn1cc(/C=C2/SC(=S)NC2=O)c(C)n1 | 0%
12 | CC1CCN(C(=O)Cn2cc(C(=O)c3ccco3)c3ccccc32)CC1 | -0.18%
13 | Cc1ccc(C23CC4CC(CC(C(=O)NCC(=O)O)(C4)C2)C3)cc1 | 1%
14 | CCOc1ccccc1NC(=O)C12CC3CC(C1)CC(c1ccc(C)cc1)(C3)C2 | 26.6% (active)
15 | C=CCNC(=O)c1csc(-c2ccccc2)n1 | -0.67%
16 | CNC(=O)CN1C(=O)NC(c2ccccc2)(c2ccccc2)C1=O | 1.95%
17 | Cc1ccc(CN2CCC(N3CCC(C(=O)NCC4CCCO4)CC3)CC2)o1 (centres undefined) | -1.01%
18 | C/[N+]([O-])=C\c1ccc([N+](=O)[O-])o1 | 15.4% (active)
19 | O=C(CN1CCN(c2ccccn2)CC1)Nc1ccc(Br)cc1 | 2.27%
20 | O=C1c2ccccc2C2=Nc3ccccc3SC(c3ccccc3F)C12 (centres undefined) | 19.9% (active)
21 | COc1cc(C(=O)NC(=S)NCc2ccco2)cc(OC)c1OC | 14.7% (active)
22 | Cc1nnc(N/N=C/C2CC=CCC2)[nH]c1=O (centres undefined) | -0.18%
23 | CC(C)(C)NC(=O)COC(=O)c1cc(Cl)ccc1[N+](=O)[O-] | 16% (active)
24 | O=C(CSc1ccccn1)N1CCN(S(=O)(=O)c2ccc(Cl)cc2)CC1 | -1.3%

Row | SMILES | inhibition
25 | Cc1cc2c(cc1C)[n+](C)cn2CC(O)COCC1CC=CCC1 (centres undefined) | -1.13%
26 | COc1c(N2CCN(C(=S)Nc3ccccc3F)C(C)C2)c(F)cc2c(=O)c(C(=O)O)cn(C3CC3)c12 (centres undefined) | 99% (active)
27 | O=C(COC(=O)c1c(Cl)cccc1Cl)Nc1cccc(S(=O)(=O)NC2=NCCCCC2)c1 | -2.98%
28 | Cc1cc(C)cc(C(=O)NC2C(=O)N3C(C(=O)O)=C(CSc4nnc(C)s4)CSC23)c1 (centres undefined) | -0.85%
29 | COc1ccc(NC(=O)CSc2nc(SC)ns2)c(OC)c1 | -1.11%
30 | CCCCC(=O)Nc1nnc(S(=O)(=O)N(C)Cc2ccco2)s1 | 1.69%
31 | CCC1(C)Cc2c(sc3[nH]c(=S)n(Cc4ccccc4)c(=O)c23)CO1 (centres undefined) | -1.73%
32 | CC(C)(C)OC(=O)C1=C(CO)CS[C@@H]2[C@H](NC(=O)Cc3ccccc3)C(=O)N12 | 1.43%
33 | O=C(CCCN1C(=O)CCC1=O)Nc1ccc(Cl)c(C(F)(F)F)c1 | -1.92%
34 | OCc1ccc(-c2ccccc2)c(-c2ccccc2)c1 | -4.27%
35 | Cc1cnc(C(=O)OCC(=O)NCCCc2ccccc2)cn1 | -0.78%
36 | CC1CN(C(=S)Nc2ccccc2F)CC(C)O1 (centres undefined) | 0.45%
37 | COc1ccc2oc(=N)c(C(=O)Nc3ccc(Br)cc3)cc2c1 | -1.46%
38 | O=C(CNCCO)NC12CC3CC(CC(C3)C1)C2 | -2.56%
39 | COc1ccccc1NC(=S)N1CCN(c2ccc(F)cc2)CC1 | -1.81%
40 | CCCCCCn1cc(C(=O)O)c(=O)c2cc(F)c(N3CCCCC3)cc21 | 1.34%
41 | C/C(=C/C(=O)N1CCN(C)CC1)C(=O)O | 0.17%
42 | CC(C)(C)N(Cc1ccccc1)C(=O)COC(=O)CCc1c[nH]c2ccccc12 | -1.13%
43 | CCCCNC(=O)Nc1c(C)cc(SC#N)cc1C | 2.5%
44 | CCC1OC(c2ccc([N+](=O)[O-])cc2)=Nc2ccccc21 (centres undefined) | -1.44%
45 | O=C(CC1SC(N2CCCC2)=NC1=O)Nc1ccc(C(=O)NCCc2ccc(F)cc2)cc1 (centres undefined) | -1.3%
46 | O=C(COC(=O)c1cc(S(=O)(=O)N2CCCCC2)ccc1Cl)NCc1ccco1 | -0.84%
47 | Cc1[nH]nc(SCC(=O)NCC(C)C)c1[N+](=O)[O-] | -0.08%
48 | COC(=O)N/N=C/c1ccc(-c2ccc(Cl)c(Cl)c2)o1 | 0.17%

Row | SMILES | inhibition
49 | CCn1c(=O)c([N+](=O)[O-])c(NCc2ccc3c(c2)OCO3)c2ccccc21 | 0.41%
50 | COC(=O)c1sc(SC)c(S(=O)(=O)C(C)C)c1N/N=C(\C#N)S(=O)(=O)c1ccccn1 | -1.95%
51 | COc1ccc(Br)cc1/C=N/Nc1ccc(Cl)c(C(=O)O)c1 | -3.01%
52 | O=C(Nc1ccc2nc3n(c(=O)c2c1)CCCC3)c1ccc(Cl)nc1 | -2.17%
53 | Oc1c(Br)cccc1/C=N/Nc1c(F)c(F)c(F)c(F)c1F | 0.5%
54 | C#CCSc1nnc(-c2sc3ccccc3c2Cl)o1 | 2.18%
55 | O=S(=O)(Nc1ccc(-n2cnnn2)cc1)c1ccc(Cl)cc1 | 1.06%
56 | CC1CC(C)CN(CCC(=O)Nc2ccc3c(c2)CCC3)C1 (centres undefined) | 1.48%
57 | COc1ccc(C(=O)/C=C/c2cccnc2)c(OC)c1 | -1.21%
58 | CSc1ccccc1NC(=O)C(C)N1C(=O)c2ccccc2S1(=O)=O (centres undefined) | -0.94%
59 | COc1cccc(/C=N/Nc2ncc(C(F)(F)F)cc2Cl)c1O | 15.6% (active)
60 | O=C(NNC(=O)C1CCCC1)c1ccc(F)cc1 | -1.97%
61 | CCn1cc(C(=O)NCCC(=O)NCCO)c(=O)c2cc3c(cc21)OCO3 | 1.2%
62 | CCn1cc(C(=O)NCCO)c(=O)c2cc(F)c(N3CCN(C)CC3)cc21 | 97.8% (active)
63 | O=C1c2ccccc2C(=O)N1CCC(O)C[N+](=O)[O-] (centres undefined) | 3.02%
64 | COc1cc(OC)cc(-c2c(C#Cc3ccsc3)c3cc(-c4ccc(SC)cc4)ccc3n2C)c1 | 0.52%
65 | CCn1c(=O)c(C(=O)NCc2ccc3c(c2)OCO3)c(O)c2ccccc21 | 0.18%
66 | CCCS(=O)(=O)Nc1ccc(-c2cn3c(n2)SCC3)cc1 | 2.36%
67 | CN(C)CCn1c2c(c(SCC(=O)NCc3ccccc3)nc1=O)CCC2 | -1.35%
68 | NC(=O)NCCCC(=O)O | -0.17%
69 | O=C(NCC1CCCO1)/C(=C/c1ccc(Cl)cc1)NC(=O)c1ccccc1 (centres undefined) | 0.6%
70 | O=C(Oc1ccc([N+](=O)[O-])cc1)c1ccc2ccccc2n1 | 0.89%
71 | Cc1ccc(NC(=O)C(C)OC(=O)Cc2c[nH]c3ccccc23)cc1S(=O)(=O)N1CCOCC1 (centres undefined) | -2.87%
72 | CS(=O)(=O)N(CC(=O)Nc1ccc(Cl)c(Cl)c1)C1CCCCC1 | 0.42%

Row | SMILES | inhibition
73 | O=C(NCC#CCSc1nnc(-c2cccc3ccccc23)o1)c1cccs1 | 10.2% (active)
74 | CCOC(=O)C1=C(C)N=C2c3ccccc3C(=O)C2C1c1ccc(Br)cc1 (centres undefined) | 0.42%
75 | CC(C)[C@H](NC(=O)c1ccc(F)cc1)C(=O)OCC(=O)NC(=O)c1cccn1C | -1.29%
76 | COC(=O)c1cc(N2CCNCC2)nc2ccccc12 | 0.59%
77 | C=C1c2c(Cl)ccc(O)c2C(O)=C2C(=O)[C@]3(O)C(O)=C(C(N)=O)C(=O)[C@@H](N(C)C)[C@@H]3[C@@H](O)C12 (some centres undefined) | 103% (active)
78 | COc1ccc(CSc2nnnn2-c2ccc(O)cc2)cc1F | -0.34%
79 | O=C(NCCc1c[nH]c2ccccc12)c1cc2ccccc2oc1=O | 0.17%
80 | O=c1c(-c2ccc(Cl)cc2)[n+]([O-])c2ccccc2n1OCc1nc2ccccc2[nH]1 | 0.49%
81 | CCCCCCNC(=O)CSc1nccn1Cc1ccccc1 | -3.38%
82 | Oc1cccc(/C=N/Nc2ccc(Cl)nn2)c1O | 19.4% (active)
83 | COc1cc(NC(=S)NCc2ccco2)c(OC)cc1Cl | -0.7%
84 | O=C(NNC(=O)c1cc(S(=O)(=O)N2CCCCC2)ccc1Cl)c1ccccc1O | 10.3% (active)
85 | C/C(N)=C(/C#N)C(=O)COC(=O)C1CCN(C(=O)c2ccc(Cl)cc2)CC1 | -2.66%
86 | CCN(CC)c1ccc(NC(=O)CN2CCN(c3ccccn3)CC2)cc1 | 10.5% (active)
87 | O=C(Nc1ccc(Br)cn1)c1ccc([N+](=O)[O-])o1 | 32.3% (active)
88 | Nc1nonc1-n1nnc(C(=O)N/N=C/c2c[nH]c3ccccc23)c1-c1ccccc1 | 0%
89 | Cc1ccc(/C=C/C(=O)Nc2ccc([N+](=O)[O-])c(NC(=O)/C=C/c3ccc(C)o3)c2)o1 | -5.13%
90 | Cn1ccc(=Nc2ccc(NC(=O)c3ccc(N=c4ccn(C)c5ccc([N+](=O)[O-])cc45)cc3)cc2)cc1 | 103% (active)
91 | Cc1nc2ccccc2nc(=O)c1NNc1ccc([N+](=O)[O-])cc1 | -0.37%
92 | CSc1cc(C)[nH]c(=O)n1 | -2.18%
93 | O=C(/C=C/c1ccccc1Cl)Nc1ccc(S(=O)(=O)Nc2ncccn2)cc1 | 0.84%
94 | CCOC(=O)c1nnn2c1nc(N1CCN(c3ccccc3)CC1)c1ccccc12 | 1.28%
